In PubChem BioAssay (NCATS):
Records with an inconclusive call do not appear. Where a call stands in place of a potency, no number is given. Unmarked numbers belong to inactive results. Calls of active or inactive are those of the source. Calls come from the whole dose curve; as a rule, active = well fitted curve in the direction sought with a large enough effect; inconclusive = small, poorly fitted or top-dose-only effect, or another doubt; inactive = no such curve, though single readings can be large; an effect the other way counts as inactive or inconclusive.

Assays:
[1] = biological target: Rap guanine nucleotide exchange factor 3 (Homo sapiens) (UniProt O95398); test: Confirmatory qHTS for agonist of cAMP-regulated guanine nucleotide exchange factor 3 (EPAC1) (AID 1645881);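 note: EPAC1 catalysed release of BODIPY-GDP from Rap1B seen as fluorescence loss; nearly all actives have a fitted effect of over 75% in size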
[2] = biological target: Rap guanine nucleotide exchange factor 4 (Homo sapiens) (UniProt Q8WZA2); test: Confirmatory qHTS for agonist of cAMP-regulated guanine nucleotide exchange factor 4 (EPAC2) (AID 1645884);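 note: nucleotide exchange releases bodipy-GDP from Rap1 and this lowers its fluorescence; nearly all actives have a fitted effect of over 65% in size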
[3] = biological target: Rap guanine nucleotide exchange factor 4 (Homo sapiens) (UniProt Q8WZA2); test: Confirmatory qHTS for antagonist of cAMP-regulated guanine nucleotide exchange factor 4 (EPAC2) (AID 1645885); note: nearly all actives have a fitted effect of over 25% in size; note: potency is the fitted concentration of half-maximal effect
[4] = biological target: Rap guanine nucleotide exchange factor 3 (Homo sapiens) (UniProt O95398); test: Counterscreen qHTS for antagonist of cAMP-regulated guanine nucleotide exchange factor 3 (EPAC1) (AID 1645888);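 note: fluorescence loss as bound BODIPY-GDP is released from Rap1B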
In short: (§1)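 Rap1B–BODIPY-GDP (250 nM) with 50 uM GDP; compounds pin-transferred to 9.74 nM–152 uM final (activator) or from 7.32 nM upwards (inhibitor). Fluorescence Ex/Em 480/540 nm read at 5 and 30 min, then after adding cAMP or buffer, at room temperature.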

[5] = biological target: Rap guanine nucleotide exchange factor 3 (Homo sapiens) (UniProt O95398); test: Counterscreen qHTS for agonist of cAMP-regulated guanine nucleotide exchange factor 3 (EPAC1) (AID 1645889); note: nearly all actives have a fitted effect of over 40% in size; note: potency is the fitted concentration of half-maximal effect
In short: as §1

Rap guanine nucleotide exchange factor 3 (Homo sapiens), sequence (O95398 whole entry, looked up): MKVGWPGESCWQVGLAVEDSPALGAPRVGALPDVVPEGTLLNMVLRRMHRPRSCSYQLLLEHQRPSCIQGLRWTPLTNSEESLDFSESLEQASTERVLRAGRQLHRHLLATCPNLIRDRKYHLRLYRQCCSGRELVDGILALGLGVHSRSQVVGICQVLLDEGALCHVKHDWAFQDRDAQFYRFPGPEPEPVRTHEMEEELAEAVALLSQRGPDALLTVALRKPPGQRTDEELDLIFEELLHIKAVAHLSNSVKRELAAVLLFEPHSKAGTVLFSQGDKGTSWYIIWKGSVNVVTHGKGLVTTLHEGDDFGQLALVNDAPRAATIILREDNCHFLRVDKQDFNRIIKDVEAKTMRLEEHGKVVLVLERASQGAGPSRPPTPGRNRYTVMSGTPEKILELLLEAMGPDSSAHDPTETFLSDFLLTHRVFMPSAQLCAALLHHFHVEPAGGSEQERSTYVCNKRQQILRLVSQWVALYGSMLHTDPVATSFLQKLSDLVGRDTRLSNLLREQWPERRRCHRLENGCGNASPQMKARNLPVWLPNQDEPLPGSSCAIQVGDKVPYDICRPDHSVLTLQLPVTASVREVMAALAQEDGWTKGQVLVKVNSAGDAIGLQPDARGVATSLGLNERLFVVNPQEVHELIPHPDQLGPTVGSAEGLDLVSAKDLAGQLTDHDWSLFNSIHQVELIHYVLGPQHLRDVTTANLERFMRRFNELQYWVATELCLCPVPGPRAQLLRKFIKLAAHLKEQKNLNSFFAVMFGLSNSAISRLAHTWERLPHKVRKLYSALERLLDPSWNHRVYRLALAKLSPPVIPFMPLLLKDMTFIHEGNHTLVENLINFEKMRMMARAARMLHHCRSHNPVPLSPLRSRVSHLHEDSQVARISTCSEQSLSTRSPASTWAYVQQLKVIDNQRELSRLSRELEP
Rap guanine nucleotide exchange factor 4 (Homo sapiens), sequence (Q8WZA2 whole entry, looked up): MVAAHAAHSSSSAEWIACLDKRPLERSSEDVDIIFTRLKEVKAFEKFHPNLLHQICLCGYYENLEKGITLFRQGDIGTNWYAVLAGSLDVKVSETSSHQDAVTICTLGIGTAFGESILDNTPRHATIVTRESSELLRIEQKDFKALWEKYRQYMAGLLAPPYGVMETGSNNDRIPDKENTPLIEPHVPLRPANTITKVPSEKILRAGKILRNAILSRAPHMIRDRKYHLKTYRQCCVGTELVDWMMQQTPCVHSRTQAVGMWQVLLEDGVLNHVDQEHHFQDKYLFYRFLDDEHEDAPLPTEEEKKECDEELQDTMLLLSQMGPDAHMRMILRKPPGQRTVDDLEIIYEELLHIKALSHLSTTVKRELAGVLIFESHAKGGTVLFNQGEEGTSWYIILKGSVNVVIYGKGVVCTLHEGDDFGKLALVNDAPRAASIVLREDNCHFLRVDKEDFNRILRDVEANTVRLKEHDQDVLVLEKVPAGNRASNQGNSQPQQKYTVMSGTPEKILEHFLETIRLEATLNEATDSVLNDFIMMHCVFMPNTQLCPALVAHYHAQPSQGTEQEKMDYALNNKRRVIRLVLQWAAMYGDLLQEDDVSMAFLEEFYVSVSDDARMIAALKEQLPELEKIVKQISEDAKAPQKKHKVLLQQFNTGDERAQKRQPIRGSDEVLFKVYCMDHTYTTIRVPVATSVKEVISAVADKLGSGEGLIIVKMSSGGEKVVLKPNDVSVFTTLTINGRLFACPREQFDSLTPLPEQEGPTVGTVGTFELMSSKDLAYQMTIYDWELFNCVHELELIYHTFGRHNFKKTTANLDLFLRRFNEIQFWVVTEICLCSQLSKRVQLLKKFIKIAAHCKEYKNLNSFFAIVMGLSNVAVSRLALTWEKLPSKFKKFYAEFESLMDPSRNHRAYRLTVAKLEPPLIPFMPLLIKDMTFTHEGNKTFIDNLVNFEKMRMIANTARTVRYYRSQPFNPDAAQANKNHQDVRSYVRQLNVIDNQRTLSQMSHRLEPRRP

| Compound | Potency [1] | Potency [2] | Potency [3] | Potency [4] | Potency [5] | activation [2] | activity change, negative = inhibition [4] | activation [5] |
| --- | --- | --- | --- | --- | --- | --- | --- | --- |
| O=C(CSc1ccc(-c2ccco2)nn1)c1ccc(F)cc1 | inactive | inactive | inactive | inactive | inactive |  |  |  |
| N#CC(c1nc2ccccc2nc1OCCO)S(=O)(=O)c1ccccc1 (stereo not given) | inactive |  | inactive |  |  | -1.2% [at 17.1 µM, percent relative to cAMP agonist control] | -25.3% [at 30.8 µM] | 20.5% [at 30.8 µM] |
| Cc1cccc(NC(=O)COC(=O)c2c(-c3ccccc3)noc2C)c1 | inactive |  | inactive |  |  | 4.55% [at 17.1 µM, percent relative to cAMP agonist control] | -6.85% [at 30.8 µM] | 24.2% [at 30.8 µM] |
| O=C(Cn1ncc(Cl)c(Cl)c1=O)NC(=O)NC1CCCCC1 | inactive |  | inactive |  |  | 3.69% [at 17.1 µM, percent relative to cAMP agonist control] | -1.53% [at 30.8 µM] | 9.51% [at 30.8 µM] |
| CC1(Cc2ccccc2Cl)C(=O)Nc2ccc(OC(F)(F)F)cc21 (stereo not given) | inactive |  | inactive |  |  | 0.883% [at 17.1 µM, percent relative to cAMP agonist control] | -9.83% [at 30.8 µM] | 5.61% [at 30.8 µM] |
| COc1ccccc1C(CCN(Cc1ccccc1)C(C)=O)c1ccco1 (stereo not given) | inactive |  | inactive |  |  | 8.17% [at 17.1 µM, percent relative to cAMP agonist control] | -15.7% [at 30.8 µM] | 10.4% [at 30.8 µM] |
| O=C(Nc1ccc(NC(=O)c2ccco2)c(Cl)c1)c1ccc2c(c1)OCCO2 | inactive | inactive | inactive | inactive | inactive |  |  |  |
| O=Nc1c(O)c2ccccc2c2ccccc12 | inactive |  | inactive |  |  | 0.886% [at 17.1 µM, percent relative to cAMP agonist control] | -4.76% [at 30.8 µM] | 24.1% [at 30.8 µM] |
| COc1ccc(C(=O)Nc2ccccc2-c2nnn(CC(N)=O)n2)cc1 | inactive | inactive | inactive | inactive | inactive |  |  |  |
| CC1(Cc2ccccc2Cl)C(=O)Nc2c(Cl)cccc21 (stereo not given) | inactive |  | inactive |  |  | 10% [at 17.1 µM, percent relative to cAMP agonist control] | -23.5% [at 30.8 µM] | 5.68% [at 30.8 µM] |
| Cc1nc2c(C(=O)NCc3ccc(F)cc3)c[nH]n2c(=O)c1Cl | inactive | inactive | inactive | inactive | inactive |  |  |  |
| O=C(C1CC1)N1CCCC(c2ccc(Cl)cc2)=N1 | inactive |  | inactive |  |  | -19.8% [at 17.1 µM, percent relative to cAMP agonist control] | -19% [at 30.8 µM] | -0.772% [at 30.8 µM] |
| CCc1nnc(NS(=O)(=O)c2ccc(N/C=C\C(=O)c3ccc4ccccc4c3)cc2)s1 | inactive |  | inactive |  |  | 1.49% [at 17.1 µM, percent relative to cAMP agonist control] | -10.2% [at 30.8 µM] | 3.82% [at 30.8 µM] |
| CC(=O)c1sc2nc(CSc3nnnn3-c3ccccc3)[nH]c(=O)c2c1C | inactive |  | inactive |  |  | 0.183% [at 17.1 µM, percent relative to cAMP agonist control] | -6.43% [at 30.8 µM] | 8.36% [at 30.8 µM] |
| CC1CC2(NC(=O)NC2=O)C(C)CN1C (stereo not given) | inactive | inactive | inactive | inactive | inactive |  |  |  |
| CC1CCc2[nH]c3ccc(C(=O)N4CCCC(C(F)(F)F)C4)cc3c2C1 (stereo not given) | inactive | inactive | inactive | inactive | inactive |  |  |  |
| CC1=NCCN1S(=O)(=O)c1c(C(C)C)cc(C(C)C)cc1C(C)C | inactive | inactive | inactive | inactive | inactive |  |  |  |
| CCOc1cc(/C=C2/SC(=S)N(CC(=O)O)C2=O)ccc1OC(=O)c1cccs1 | inactive | inactive | inactive | inactive | inactive |  |  |  |
| COc1ccccc1Cc1c(-c2ccco2)nc2cc(C)c(Br)c(C)n12 | inactive |  | inactive |  |  | 3.49% [at 17.1 µM, percent relative to cAMP agonist control] | -0.951% [at 30.8 µM] | 13.6% [at 30.8 µM] |
| O=c1cc(CSc2nc3ccccc3c(=O)[nH]2)c2ccc(O)cc2o1 | inactive | inactive | inactive | inactive | inactive |  |  |  |
| COc1ccc(OC)c(C(=O)/C=C/c2ccccc2C(F)(F)F)c1 | inactive | inactive | inactive | inactive | inactive |  |  |  |

| Compound | Potency [1] | Potency [2] | Potency [3] | Potency [4] | Potency [5] | activation [2] | activity change, negative = inhibition [4] | activation [5] |
| --- | --- | --- | --- | --- | --- | --- | --- | --- |
| CC1=C(C(=O)OC(C)C)C(c2ccc(C)o2)C(C(=O)OC(C)C)=C(C)N1 | inactive | inactive | 30.1 µM (active) | inactive | inactive |  |  |  |
| Cc1csc2c(=O)sc(NC(=O)c3cccs3)nc12 | inactive | inactive | inactive | inactive | inactive |  |  |  |
| Cc1cccc(NC(=O)CSCC(=O)N(C)CCOc2ccc(Cl)cc2)c1 | inactive | inactive | inactive | inactive | inactive |  |  |  |
| COc1ccc(OC)c(CCNC(=O)c2ccc(CS(=O)(=O)c3ccc(Br)cc3)o2)c1 | inactive | inactive | inactive | inactive | inactive |  |  |  |
| Cc1[nH]c(=O)nc(SCc2cccc(Cl)c2)c1C#N | inactive | inactive | inactive | inactive | inactive |  |  |  |
| Cc1ccc(C)c(Cn2nc(-c3cc(C)ccc3C)ccc2=O)c1 | inactive | inactive | inactive | inactive | inactive |  |  |  |
| COc1ccc(N(CC(=O)NC2CCCCCCC2)S(=O)(=O)c2c(C)nn(C)c2C)cc1 | inactive | inactive | inactive | inactive | inactive |  |  |  |
| CC1CCCN(c2nc3ccccc3nc2C(C#N)S(=O)(=O)c2ccccc2)C1 (stereo not given) | inactive | inactive | inactive | inactive | 22.4 µM (active) |  |  |  |
| C[C@@H]1CC=C[C@H]2[C@H]1C(=O)N(Cc1ccccc1)[C@H]2c1ccc(C(F)(F)F)cc1 | inactive |  | inactive |  |  | -4.74% [at 17.1 µM, percent relative to cAMP agonist control] | -9.3% [at 30.8 µM] | 7.88% [at 30.8 µM] |
| Oc1ccc(NCc2ccc(OCc3ccccc3Cl)cc2)cc1 | inactive | inactive | inactive | inactive | 56.2 µM (active) |  |  |  |
| CC1(C)[C@@H](O)CC[C@]2(C)C3C(O)C=C4[C@H]5C[C@@](C)(CO)CC[C@]5(C)CC[C@]4(C)[C@]3(C)CC[C@@H]12 (stereo not given in full) | inactive |  | inactive |  |  | -6.54% [at 17.1 µM, percent relative to cAMP agonist control] | -3.14% [at 30.8 µM] | -1.49% [at 30.8 µM] |
| CC1(NC(=O)CCc2nc3sc4c(c3c(=O)[nH]2)CCCC4)CCS(=O)(=O)C1 (stereo not given) | inactive |  | inactive |  |  | 0.392% [at 17.1 µM, percent relative to cAMP agonist control] | -17% [at 30.8 µM] | 8.58% [at 30.8 µM] |
| O=c1cc(-c2c(O)c3ccccc3n(Cc3ccccc3)c2=O)[nH][nH]1 | inactive | inactive | inactive | inactive | inactive |  |  |  |
| CC(C)C(=O)NC(c1ccccc1)c1cc([N+](=O)[O-])c2cccnc2c1O (stereo not given) | inactive |  | inactive |  |  | 4.72% [at 17.1 µM, percent relative to cAMP agonist control] | -3.56% [at 30.8 µM] | 39.4% [at 30.8 µM] |
| CCc1cc(C(=O)N=Nc2c(O)[nH]c3ccc([N+](=O)[O-])cc23)c2ccccc2n1 | inactive | inactive | inactive | inactive | inactive |  |  |  |
| O=C(Nc1nc(-c2cc(F)ccc2F)cs1)C1=COCCO1 | inactive | inactive | inactive | inactive | inactive |  |  |  |
| COc1cc(OC)cc(-c2cc3ccc(OC)cc3cn2)c1 | inactive | inactive | 30.1 µM (active) | inactive | inactive |  |  |  |
| N#Cc1c(NC(=O)C2CC=CCC2C(=O)O)sc2c1CCCCCC2 (stereo not given) | inactive |  | inactive |  |  | -2.41% [at 17.1 µM, percent relative to cAMP agonist control] | -15.2% [at 30.8 µM] | 6.58% [at 30.8 µM] |
| CC(=O)Nc1cccc(C(=O)/C=C/c2ccc(F)cc2)c1 | inactive | inactive | inactive | inactive | inactive |  |  |  |
| CCOC(=O)C1=C(C)N=c2s/c(=C/c3cccc([N+](=O)[O-])c3O)c(=O)n2C1c1ccccc1 (stereo not given) | inactive | inactive | inactive | inactive | inactive |  |  |  |
| C=CCc1ccccc1OCCSc1nc(-c2ccc(C(C)(C)C)cc2)nc2cc(=O)[nH]n12 | inactive | inactive | inactive | inactive | inactive |  |  |  |
